Inconclusive results are not listed. Where a call stands in place of a potency, no number is given. The source made the active and inactive calls. Calls follow the shape of the dose curve; as a rule, active = well fitted inhibition curve with a large enough effect; inconclusive = small, poorly fitted or top-dose-only effect; inactive = flat fitted curve, though single readings scatter.

For the assay, the target named is Calcium and integrin-binding protein 1 (Homo sapiens) (UniProt Q99828). As to the kind of experiment: Primary qHTS for Identification of Calcium Integrin Binding Protein 1 (CIB1) Competitor (AID 1508620).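 Also: GST tagged CIB1 binding a fluorescein labelled alphaIIb integrin peptide tracer; top concentration of the series differs between compounds.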 The note with it: CIB1-GST / FITC-alphaIIb peptide fluorescence polarization; series mostly up to 114 µM. The text has this: Assay Provider: Ulhas P. Naik, PhD Sidney Kimmel Medical College Thomas Jefferson University, Philadelphia, PA Primary function of platelets is to maintain hemostasis. At the site of vascular injury, platelets adhere to adhesive proteins such as collagen and von Willebrand factor. Adherent platelets are activated and generate soluble platelet agonists such as thrombin, ADP and thromboxane A2. Following exposure of circulating platelets to these agonists, results in platelet shape change, granule secretion and activation of platelet integrin alphaIIb-beta3. Ligand binding to activated integrin alphaIIb-beta3 triggers outside-in signaling, leading to platelet aggregation, stabilization of platelet plug, and clot retraction. Upon atherosclerotic plaque rupture also causes platelet plug formation, which underlies a number of cardiovascular diseases such as myocardial infraction and stroke. A number of anti-platelet drugs such as aspirin, clopidogrel, prasugrel, vorapaxar, and eptifibatide are currently available to prevent the thrombotic complications. However, these anti-platelet agents have several limitations including inherent variability in individual responses, developing resistance, and serious bleeding side effects. For these reasons they are not suitable for long-term protection. Based on the experiences with current anti-platelet drugs, it appears that the most useful therapeutic approach is to intersect the secondary responses such as integrin outside-in signaling or recruitment of platelets by TxA2 and secreted ADP. Compounds, which can largely preserve the primary hemostatic function of platelets but inhibit secondary response will be most desired therapeutic agents for treatment of cardiovascular disease. CIB1 is a calcium integrin binding protein, which specifically interact with the alphaIIb subunit of integrin alphaIIb-beta3. Binding of CIB1 to alphaIIb regulates the outside-in signaling in platelets, which is needed for thrombus stabilization and thrombus growth. […] Therefore, we propose that discovery of a small molecule that can prevent the association of CIB1 and alphaIIb-beta3 will be a potential anti-platelet agent that can block the thrombus formation without undue effect on hemostasis. Reference: [1] Naik MU, Nigam A, Manrai P, et al. CIB1 deficiency results in impaired thrombosis: the potential role of CIB1 in outside-in signaling through integrin alpha IIb beta 3. J Thromb Haemost.
Calcium and integrin-binding protein 1 (Homo sapiens), sequence (Q99828 whole entry, looked up): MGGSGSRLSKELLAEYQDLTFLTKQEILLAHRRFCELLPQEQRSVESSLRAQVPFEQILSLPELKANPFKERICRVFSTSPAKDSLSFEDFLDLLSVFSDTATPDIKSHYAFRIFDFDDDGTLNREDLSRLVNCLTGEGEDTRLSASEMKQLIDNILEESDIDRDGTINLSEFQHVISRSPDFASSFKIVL
PROTOCOL TABLES SEQUENCE No. (1, 2, 3, etc.); […] (e.g., Cells, Incubation, Reagent, etc.); VALUE and DESCRIPTION. 1; Reagent; 3 uL; Protein or buffer (4/3x) 2; Compound; 46 nL; Control inhibitor / compound library 3; Time; 15 min; Room temperature incubation 4; Reagent; 1 uL; Fluorescent labeled peptide (4x) 5; Time; 1000 rpm; Centrifuge 6; Time; 15 min; Room temperature incubation 7; Detection; Ex 480/ Em 540; ViewLux Fluorescence Read NOTES (numbers refer to sequence above) 1; Protein Mixture: C1B1-GST (final concentrations of 1 uM). […] 3; Room temperature incubation. 4; Fluorescent Labeled Peptide: FITC-aIIb (final concentration of 100 nM). Sequence of alphaIIb peptide: Acetyl-[…]-FITC (purity is 95.83%). 5; Centrifuge 1000 rpm (164 g) for 15 seconds. 6; Room temperature incubation. 7; ViewLux Fluorescent Polization Read: excitation = 480(20) / emission = 540(25) S and P; FITC Dichroic mirror.
(In general: qHTS replaces the single test concentration by a dilution series.)
On to `CCOC(=O)c1csc(Nc2ccc(Cl)cc2)n1`, for which the Potency entry is “inactive”.
`O=C(Nc1ccccc1C(=O)Nc1ccc(CCO)cc1)c1ccc([N+](=O)[O-])cc1`: the Potency entry is “inactive”.
Take `CC(C)c1ccccc1OC(=O)NCCc1ccc2ccccc2c1`: the Potency entry was “inactive”.
Turning to `C/C=C/C=C/C=C/C(=O)O[C@@H]1C=C2COC(=O)[C@]2(O)[C@@]2(C)CCCC(C)(C)[C@H]12`, the Potency result is “inactive”.
Consider `CC1CC(=O)C2=C(C1)C1OC1C1(O)C2C(=O)c2cccc(O)c2C1O` (stereo not given), for which the Potency entry is “inactive”.
For `CC(=O)CC(=O)Nc1ccc(Cl)c(C(F)(F)F)c1`, the Potency entry is “inactive”.
As for `CN1CC2CN(c3ccc4oc5ccccc5c(=O)c4c3)CC2C1` (stereo not given), the entry is “inactive”; as for `O=C1NC(=O)C(c2cnc3ccccn23)=C1c1cn2c3c(cc(F)cc13)CN(C(=O)N1CCCCC1)CC2`, “inactive”; as for `Cn1cc(-c2ccc(S(=O)(=O)n3ccc(/C=C/C(=O)Nc4ccccc4N)c3)cc2)cn1`, “inactive”.
With `Nc1nc2c(s1)CCN(Cc1ccc(Cl)cc1)CC2`, the Potency entry is “inactive”.
For the compound `CNC(=O)[C@@H](c1ccccc1)N1CCc2cc(OC)c(OC)cc2[C@@H]1CCc1ccc(C(F)(F)F)cc1`, the Potency entry is “inactive”.
As for `CCOC(=O)c1cnn(-c2ccccc2)c1NC(=O)c1cc2nc(-c3ccco3)cc(C(F)(F)Cl)n2n1`, the entry is “inactive”; as for `COC(=O)/C=C/C=C/C(=O)OC1C=C2COC(=O)C2(O)C2(C)CCCC(C)(C)C12` (stereo not given), “inactive”.
With `CCCc1cc(C)[nH]c(=O)c1CNC(=O)c1cc(-c2ccc(N3CCN(C(C)C)CC3)nc2)cc2c1cnn2C(C)C`, the Potency result is “inactive”.
Consider `COc1cc2nc(N3CCN(C(=O)c4ccco4)C4CCCCC43)nc(N)c2cc1OC` (stereo not given), for which the Potency result was “inactive”.
As for `COCC(=O)NC/C=C/c1ccc2ncnc(Nc3ccc(Oc4ccc(C)nc4)c(C)c3)c2c1`, the entry is “inactive”.
For `CC1(C)CCCC2(C)C1C(OC(=O)/C=C/C=C/C=O)C=C1COC(=O)C12O` (stereo not given), the Potency result was “inactive”.
Regarding `NS(=O)(=O)c1ccc(N2N=C(c3ccccc3)CC2c2ccccc2)cc1` (stereo not given), the Potency result was “inactive”.
For the compound `C[C@H]1CC[C@@]2(OC1)O[C@H]1CC3[C@@H]4CC[C@@H]5C[C@@H](O[C@@H]6O[C@H](CO)[C@@H](O[C@@H]7O[C@H](CO[C@@H]8OC[C@@H](O)[C@H](O)[C@H]8O)[C@@H](O[C@@H]8O[C@H](CO)[C@H](O)[C@H](O)[C@H]8O)[C@H](O)[C@H]7O)[C@H](O)[C@H]6O)CC[C@]5(C)C4CC[C@]3(C)[C@H]1[C@@H]2C` (stereo not given in full), the Potency result is “inactive”.
In the case of `Cc1[nH]cnc1C[C@H]1CCc2c(C)c3ccccc3n2C1=O`, the Potency result is “inactive”.
`C=C1C(=O)OC2CC(C)C(CCC(C)O)=CCC12` (stereo not given): the Potency entry was “inactive”.
Turning to `CNS(=O)(=O)c1ccccc1Nc1nc(Nc2ccc(N3CCN(C)CC3)cc2OC)ncc1Br`, the Potency entry is “inactive”.
As for `O=C(/C=C/c1ccccc1O)O[C@@H]1O[C@H](CO)[C@@H](O)[C@H](O)[C@H]1O`, the entry is “inactive”.
As to `O=C(COc1ccc(C(=O)c2ccccc2)cc1)NC1CCN(Cc2ccccc2)CC1`, the Potency result is “inactive”.
As to `C=C1CC[C@@H]2[C@](C)(CO)[C@H](O)CC[C@@]2(C)[C@@H]1CC(O)C1=CCOC1=O` (stereo not given in full), the Potency entry is “inactive”.
Turning to `CC(=O)O[C@@]12CO[C@@H]1C[C@H](O)[C@@]1(C)C(=O)[C@H](O)C3=C(C)[C@@H](OC(=O)[C@H](O)[C@@H](NC(=O)OC(C)(C)C)c4ccccc4)C[C@@](O)([C@@H](OC(=O)c4ccccc4)C12)C3(C)C` (stereo not given in full), the Potency entry was “inactive”.
As for `CC1(C)CC[C@]23CO[C@@]4(CCC5[C@@]6(C)CC[C@H](O[C@@H]7OC[C@H](O[C@@H]8O[C@H](CO)[C@@H](O)[C@H](O)[C@H]8O[C@@H]8OC[C@@H](O)[C@H](O)[C@H]8O)[C@H](O)[C@H]7O[C@@H]7O[C@H](CO)[C@@H](O)[C@H](O)[C@H]7O)[C@@](C)(CO)C6CC[C@@]5(C)[C@]4(C)C[C@H]2O)[C@@H]3C1` (stereo not given in full), the entry is “inactive”; as for `CC(NC(=O)Cc1cc(F)cc(F)c1)C(=O)NC1C(=O)N(C)c2ccccc2-c2ccccc21` (stereo not given), “inactive”.
As to `C=C1C(=O)O[C@H]2/C=C(/C)[C@@H](OC(C)=O)C/C=C(\C)C[C@@H](OC(=O)/C(=C/C)COC(=O)/C(=C/C)CO)[C@@H]12`, the Potency result was “inactive”.
With `CC12CCC(OC3OC(CO)C(O)C(O)C3OC3OC(CO)C(O)C(O)C3O)CC1CCC1C2CCC2(C)/C(=C3/COC(=O)C3)CCC12O` (stereo not given), the Potency entry was “inactive”.
With `CC#CC(=O)Nc1ccc2ncnc(Nc3cccc(Br)c3)c2c1`, the Potency result was “inactive”.
As for `CCOC(=O)N1CCC(N2CCC[C@@H](NC(=O)c3ccccc3C)C2)CC1`, the entry is “inactive”; as for `Cc1cc(C(=O)Nc2cc(Oc3ccc4nc(NC(=O)C5CC5)cn4n3)ccc2C)n(C)n1`, “inactive”; as for `O=C(Nc1cccnn1)N1CCN(c2nccc(-c3ccc(F)c(F)c3)n2)CC1`, “inactive”.
As for `COc1cc2nc(N3CCN(C(=O)COc4c(OC)cccc4C(C)C)CC3)nc(N)c2cc1OC`, the entry is “inactive”; as for `CN(C)CCC(CSc1ccccc1)Nc1ccc(S(=O)(=O)NC(=O)c2ccc(N3CCN(Cc4ccccc4-c4ccc(Cl)cc4)CC3)cc2)cc1[N+](=O)[O-]` (stereo not given), “inactive”.
As for `O=C(Nc1ccc2[nH]nc(-c3ccncc3)c2c1)[C@@H]1CCN(CC(=O)N2CCN(c3ccc(-c4ncccn4)cc3)CC2)C1`, the entry is “inactive”.
In the case of `COc1ccc(C[C@H]2COC(=O)[C@@H]2Cc2ccc(O[C@@H]3O[C@H](CO)[C@@H](O)[C@H](O)[C@H]3O)c(OC)c2)cc1OC`, the Potency result was “inactive”.
`CCN(CC)CCCS(=O)(=O)N[C@H](CCc1ccccc1)c1nc(Cc2ccc(Br)cc2)no1`: the Potency result was “inactive”.
On to `CC(=O)OC1C(O)CC2(C)C(CCC3(C)C2CC=C2C4C5(CCC(CO[C@@H]6O[C@H](CO)[C@@H](O)[C@H](O)[C@H]6O)(OC5=O)C4(C)O)C(O)CC23C)C1(C)C` (stereo not given in full), for which the Potency result is “inactive”.

These data come from PubChem BioAssay (NCATS).
